# Data from PubChem BioAssay (NCATS).
# Inconclusive results are not listed. Values without a mark were called inactive. The source made the active and inactive calls. Calls follow the shape of the dose curve; as a rule, active = well fitted inhibition curve with a large enough effect; inconclusive = small, poorly fitted or top-dose-only effect; inactive = flat fitted curve, though single readings scatter.
# Test system: CRL-7250
# Assay: Cytotoxic Profiling of Annotated Libraries Using Quantitative High-Throughput Screening (AID 1296008); also: nearly all actives have a fitted effect of over 60% in size
# Details: Five cell lines viability, CellTiter-Glo ATP luminescence, 48-72 h; max response: hits give low values
# How it was run: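 Compounds were pin-transferred onto cells and incubated 48 or 72 hr at 37 degree Celsius, 95% humidity. CellTiter-Glo was added, plates sat 10 min at room temperature, then ATP-coupled luminescence was imaged as the viability read-out.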
# % is scaled to controls: 0 for no effect and ±100 for the full control effect; potency is read from the fitted curve at half-maximal effect.
Compound,outcome,max response [%],Potency
CC(C)=CCC(O)/C(C)=C/CO[C@@H]1O[C@H](CO)[C@@H](O)[C@H](O)[C@H]1O (some centres undefined),inactive,,
COc1c2c(c(C)c3c1C(=O)OC3)OC1(C)CC(O)C(C(C)(C)O)C(C)(CCC(=O)O)C1C2 (centres undefined),inactive,,
Cc1ccc(NC(=O)c2ccc(CN3CC[C@H](N(C)C)C3)c(C(F)(F)F)c2)cc1Nc1nccc(-c2cncnc2)n1,,-22.1,
CC(=O)O[C@H]1[C@H](O[C@H]2[C@@H]3C=CO[C@@H](O[C@@H]4O[C@H](CO)[C@@H](O)[C@H](O)[C@H]4O)[C@@H]3[C@@]3(CO)O[C@@H]23)O[C@@H](C)[C@H](OC(=O)/C=C/c2ccccc2)[C@H]1OC(=O)/C=C/c1ccccc1,,-1.73,
CC1(O)CCCC2(C)C1CCC13CC(CO)C(CCC12)C3 (centres undefined),,-2.17,
CCCN1CCC(c2cccc(S(C)(=O)=O)c2)CC1,,-0.494,
Cc1cc2c(F)c(Oc3ncnn4cc(OCC(C)O)c(C)c34)ccc2[nH]1 (centres undefined),,-24.6,
COc1cc(Br)c(Nc2nc(-c3c(C)nc4ncccn34)cs2)c(Br)c1,,,4.61 µM (active)
CCOc1cc(C)c(Cl)cc1S(=O)(=O)n1cnc2ccccc21,,-6.19,
CC1(C)CC2C(C1)C(C)(O)C13CC1(COC3=O)C2O (centres undefined),,-28,
C[S+](CC[C@H](N)C(=O)[O-])C[C@H]1O[C@@H](n2cnc3c(N)ncnc32)[C@H](O)[C@@H]1O (some centres undefined),,-13.4,
C/C=C/c1ccc2oc(-c3ccc(O)c(OC)c3)c(C)c2c1,,-27.9,
O=C(/C=C/c1ccc(O)cc1)OC1[C@H](O)CC(O)(C(=O)O)C[C@H]1O (some centres undefined),,-9.1,
CC1OC2OC(=O)C3(C)CC4=C(CO)C5=C(CC(=O)C4(C)C(C1=O)C23)C(C)(C)OC(=O)C5 (centres undefined),,-28.4,
